For 35 molecules, Potency results are on record in PubChem BioAssay (Tox21).

Results filed as inconclusive are left out. Entries that show only a call come without a potency. Activity calls are given as the source filed them. Calls come from the whole dose curve; as a rule, active = well fitted curve in the direction sought with a large enough effect in the repeat runs; inconclusive = weak or mixed curves; inactive = no such curve, though single readings can be large; an effect the other way counts as inactive or inconclusive.

One test is described as follows: A CellTox Green Cytotoxicity Assay to monitor cytotoxicity in HepG2 cells - 8 hour (AID 1224890). Note: nearly all actives have a fitted effect of over 45% in size. The following applies: CellTox Green fluorescence; series mostly up to 76.8 µM. In outline:
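Continuous culture of HepG2 cells with a membrane-impermeant DNA dye; rising fluorescence marks dead cells. Compound exposure lasted up to 40 h at 37 C, with reads every 8 h from 0 h.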
Take `Cl/C=C\C[N+]12CN3CN(CN(C3)C1)C2`: the Potency result was “inactive”.

For `O=C(O)c1ccccc1C(=O)Nc1cccc2ccccc12`, the Potency result is “inactive”.

For `O=S(=O)(Cl)c1ccccc1`, the Potency entry was “inactive”.

In the case of `O=C(O)C1(c2ccc3c(c2)OC[C@H](Cc2ccc(-c4ccccc4)cc2)[C@H]3O)CCCC1`, the Potency result is “inactive”.

Take `Clc1cccc2ccccc12`: the Potency entry is “inactive”.

On to `C=CC(C)=O`, for which the Potency entry was “inactive”.

On to `COC(=O)C(Br)CBr` (stereo unspecified), for which the Potency result is “inactive”.

For `CCCN(CCC)c1c([N+](=O)[O-])cc(S(C)(=O)=O)cc1[N+](=O)[O-]`, the Potency entry was “inactive”.

Take `NNC(=O)c1cccnc1`: the Potency entry is “inactive”.

On to `COc1c(C(C)(C)C)cc([N+](=O)[O-])c(C)c1[N+](=O)[O-]`, for which the Potency entry is “inactive”.

Regarding `[O-][Cl+]O`, the Potency result was “inactive”.

Take `Nc1nc(N)nc(N)n1`: the Potency result was “inactive”.

For `O=Cc1ccc2c(c1)OCO2`, the Potency result is “inactive”.

For `CCO[C@H]1O[C@@H]2OC3(C)CC[C@H]4[C@H](C)CC[C@@H]([C@H]1C)[C@@]24OO3`, the Potency result is “inactive”.

As to `CO/N=C(/C(=O)OC)c1ccccc1COc1ccccc1C`, the Potency result is “inactive”.

`CC(=O)NC1CCSC1=O` (stereo unspecified): the Potency entry was “inactive”.

`CCCCOC(=O)c1ccccc1C(=O)OCc1ccccc1`: the Potency entry is “inactive”.

As for `C=CC(=O)OCC(C)O` (stereo unspecified), the Potency entry is “inactive”.

Turning to `CCOC(=O)C(Cl)C(C)=O` (stereo unspecified), the Potency entry is “inactive”.

Regarding `O=Cc1ccc(Cl)cc1Cl`, the Potency entry is “inactive”.

In the case of `CC(C)(CCl)C(=O)Cl`, the Potency entry was “inactive”.

Take `CCCCN(N=O)C(=N)N[N+](=O)[O-]`: the Potency result was “inactive”.

On to `Nc1nc(=S)[nH][nH]1`, for which the Potency entry was “inactive”.

As to `CC1C(=O)C[C@]2(C(C)C)C[C@H]12` (stereo partly specified), the Potency result was “inactive”.

As for `Cc1ccccc1CCl`, the Potency entry was “inactive”.

Take `CCCCN=C=O`: the Potency entry is “inactive”.

`O=C=Nc1ccc(Cl)cc1`: the Potency result was “inactive”.

For the molecule `CCCCC(CC)COP(=O)(Oc1ccccc1)Oc1ccccc1` (stereo unspecified), the Potency result was “inactive”.

As for `O=C(O)COc1ccc(Cl)cc1`, the Potency result is “inactive”.

Take `O=C(CBr)c1ccccc1`: the Potency entry is “inactive”.

As for `CCOP(=S)(Oc1ccc([N+](=O)[O-])cc1)c1ccccc1` (stereo unspecified), the Potency entry was “inactive”.

On to `C=CC(=O)OC`, for which the Potency entry was “inactive”.

With `BrCCCCBr`, the Potency result was “inactive”.

For the molecule `C/C(=C\c1ccccc1)[N+](=O)[O-]`, the Potency result is “inactive”.

`C=COC(C)=O`: the Potency entry was “inactive”.

A short description of a further test: qHTS assay to identify small molecule antagonists of the estrogen receptor alpha (ER-alpha) signaling pathway using the BG1 cell line in the presence of 0.1 nM 17-beta-estradiol - cell viability counter screen (AID 1259241). Note: nearly all actives have a fitted effect of over 40% in size. The note with it: VM7Luc4E2 (BG1) viability, CellTiter-Fluor protease, 22 h, 0.1 nM estradiol agonist added; series mostly up to 92.4 µM. In outline:
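The cell line endogenously expresses full-length ER-alpha and carries four EREs driving luciferase. Cells are cultured 5 days hormone-free, treated 22 hr with compounds and 0.1 nM estradiol, then viability is read by fluorescence.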
On the technique in general: qHTS replaces the single test concentration by a dilution series.
With `Cl/C=C\C[N+]12CN3CN(CN(C3)C1)C2`, the Potency entry was “inactive”.

Consider `O=C(O)c1ccccc1C(=O)Nc1cccc2ccccc12`, for which the Potency entry is “inactive”.

On to `O=S(=O)(Cl)c1ccccc1`, for which the Potency entry is “inactive”.

For `O=C(O)C1(c2ccc3c(c2)OC[C@H](Cc2ccc(-c4ccccc4)cc2)[C@H]3O)CCCC1`, the Potency result is “inactive”.

Consider `Clc1cccc2ccccc12`, for which the Potency result was “inactive”.

In the case of `C=CC(C)=O`, the Potency result is “inactive”.

Turning to `COC(=O)C(Br)CBr` (stereo unspecified), the Potency result was “inactive”.

With `CCCN(CCC)c1c([N+](=O)[O-])cc(S(C)(=O)=O)cc1[N+](=O)[O-]`, the Potency entry is “inactive”.

In the case of `NNC(=O)c1cccnc1`, the Potency entry is “inactive”.

For `COc1c(C(C)(C)C)cc([N+](=O)[O-])c(C)c1[N+](=O)[O-]`, the Potency result was “inactive”.

Turning to `[O-][Cl+]O`, the Potency entry is “inactive”.

For the molecule `Nc1nc(N)nc(N)n1`, the Potency result was “inactive”.

Consider `O=Cc1ccc2c(c1)OCO2`, for which the Potency entry was “inactive”.

In the case of `CCO[C@H]1O[C@@H]2OC3(C)CC[C@H]4[C@H](C)CC[C@@H]([C@H]1C)[C@@]24OO3`, the Potency entry was “inactive”.

For `CO/N=C(/C(=O)OC)c1ccccc1COc1ccccc1C`, the Potency result is “inactive”.

Consider `CC(=O)NC1CCSC1=O` (stereo unspecified), for which the Potency entry was “inactive”.

With `CCCCOC(=O)c1ccccc1C(=O)OCc1ccccc1`, the Potency result is “inactive”.

As to `C=CC(=O)OCC(C)O` (stereo unspecified), the Potency result is “inactive”.

`CCOC(=O)C(Cl)C(C)=O` (stereo unspecified): the Potency entry was “inactive”.

On to `O=Cc1ccc(Cl)cc1Cl`, for which the Potency entry is “inactive”.

With `CC(C)(CCl)C(=O)Cl`, the Potency entry was “inactive”.

`CCCCN(N=O)C(=N)N[N+](=O)[O-]`: the Potency result is “inactive”.

As to `Nc1nc(=S)[nH][nH]1`, the Potency entry is “inactive”.

`CC1C(=O)C[C@]2(C(C)C)C[C@H]12` (stereo partly specified): the Potency result was “inactive”.

Turning to `Cc1ccccc1CCl`, the Potency result was “inactive”.

Regarding `CCCCN=C=O`, the Potency entry is “inactive”.

As to `O=C=Nc1ccc(Cl)cc1`, the Potency result was “inactive”.

With `CCCCC(CC)COP(=O)(Oc1ccccc1)Oc1ccccc1` (stereo unspecified), the Potency entry is “inactive”.

Regarding `O=C(O)COc1ccc(Cl)cc1`, the Potency result was “inactive”.

As for `O=C(CBr)c1ccccc1`, the Potency entry is “inactive”.

For the molecule `CCOP(=S)(Oc1ccc([N+](=O)[O-])cc1)c1ccccc1` (stereo unspecified), the Potency result was “inactive”.

For the molecule `C=CC(=O)OC`, the Potency result is “inactive”.

Take `BrCCCCBr`: the Potency entry is “inactive”.

For the molecule `C/C(=C\c1ccccc1)[N+](=O)[O-]`, the Potency entry is “inactive”.

For the molecule `C=COC(C)=O`, the Potency result was “inactive”.

Another test can be described thus: qHTS assay to identify small molecule antagonists of the androgen receptor (AR) signaling pathway using the MDA cell line in the presence of 0.5 nM R1881 - cell viability counter screen (AID 1259242). Note: nearly all actives have a fitted effect of over 45% in size. The following applies: MDA-kb2 viability, CellTiter-Fluor protease fluorescence, 16 h; series mostly up to 92.4 µM. The gist of the method:
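Fluorescence from CellTiter-Fluor, which reports protease activity of live cells, was read 30 min after reagent addition to MDA-kb2 cells that had been incubated 16 hr with compound and 0.5 nM R1881.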
As to `Cl/C=C\C[N+]12CN3CN(CN(C3)C1)C2`, the Potency entry is “inactive”.

In the case of `O=C(O)c1ccccc1C(=O)Nc1cccc2ccccc12`, the Potency entry was “inactive”.

For `O=S(=O)(Cl)c1ccccc1`, the Potency result was “inactive”.

As for `O=C(O)C1(c2ccc3c(c2)OC[C@H](Cc2ccc(-c4ccccc4)cc2)[C@H]3O)CCCC1`, the Potency entry is “inactive”.

With `Clc1cccc2ccccc12`, the Potency entry is “inactive”.

In the case of `C=CC(C)=O`, the Potency result was “inactive”.

With `COC(=O)C(Br)CBr` (stereo unspecified), the Potency result is “inactive”.

As for `CCCN(CCC)c1c([N+](=O)[O-])cc(S(C)(=O)=O)cc1[N+](=O)[O-]`, the Potency entry was “inactive”.

`NNC(=O)c1cccnc1`: the Potency result was “inactive”.

In the case of `COc1c(C(C)(C)C)cc([N+](=O)[O-])c(C)c1[N+](=O)[O-]`, the Potency result is “inactive”.

`[O-][Cl+]O`: the Potency entry is “inactive”.

For `Nc1nc(N)nc(N)n1`, the Potency result was “inactive”.

For the molecule `O=Cc1ccc2c(c1)OCO2`, the Potency result was “inactive”.

For the molecule `CCCCOC(=O)c1ccccc1C(=O)OCc1ccccc1`, the Potency result is “inactive”.

Turning to `C=CC(=O)OCC(C)O` (stereo unspecified), the Potency result was “inactive”.

Turning to `CCOC(=O)C(Cl)C(C)=O` (stereo unspecified), the Potency result was “inactive”.

As for `O=Cc1ccc(Cl)cc1Cl`, the Potency result is “inactive”.

`CC(C)(CCl)C(=O)Cl`: the Potency result is “inactive”.

With `CCCCN(N=O)C(=N)N[N+](=O)[O-]`, the Potency result was “inactive”.

Turning to `Nc1nc(=S)[nH][nH]1`, the Potency result was “inactive”.

Turning to `CC1C(=O)C[C@]2(C(C)C)C[C@H]12` (stereo partly specified), the Potency entry is “inactive”.

Turning to `Cc1ccccc1CCl`, the Potency result is “inactive”.

For `CCCCN=C=O`, the Potency entry is “inactive”.

On to `O=C=Nc1ccc(Cl)cc1`, for which the Potency result was “inactive”.

`CCCCC(CC)COP(=O)(Oc1ccccc1)Oc1ccccc1` (stereo unspecified): the Potency entry was “inactive”.

As for `O=C(O)COc1ccc(Cl)cc1`, the Potency entry was “inactive”.

For `O=C(CBr)c1ccccc1`, the Potency entry is “inactive”.

For the molecule `CCOP(=S)(Oc1ccc([N+](=O)[O-])cc1)c1ccccc1` (stereo unspecified), the Potency result was “inactive”.

Consider `C=CC(=O)OC`, for which the Potency entry was “inactive”.

For `BrCCCCBr`, the Potency entry is “inactive”.

As for `C=COC(C)=O`, the Potency entry is “inactive”.
